AGP1-GFP MLPCN: alters AGP1-GFP fluorescence in TOR pathway yeast screen | AID 2066 | GFP response vs DMSO, % at 10 µM | S. cerevisiae AGP1-GFP multiplex flow cytometry, 3 h; GFP as percent of DMSO wells | 0.02% of 320,000 active;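 active means GFP response relative to DMSO above a set limit, near screen average plus 3 SD, cut at about 150% in these data; inconclusive means fewer than 70 cells counted for the yeast strain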;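 further: median GFP channel fluorescence of the gated AGP1 strain per well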
CIT2 TOR yeast: yeast TOR pathway CIT2-GFP modulation; S. cerevisiae CIT2-GFP strain, flow cytometry, 3 h; 100 means same as DMSO wells; GFP response vs DMSO, % at 10 µM; 0.065% of 320,000 active; AID 2029;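 active means GFP response relative to DMSO above a set limit, near the screen mean plus 3 SD, cut at about 150% in these data; inconclusive means Fewer than 70 cells measured for a yeast strain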;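 further: ratio of well median GFP fluorescence to mean of DMSO wells on the plate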
MEP2-GFP yeast: modulators of TOR pathway MEP2-GFP in S. cerevisiae; S. cerevisiae MEP2-GFP strain, flow cytometry GFP, 3 h; 100% = DMSO control level; AID 2016; GFP response vs DMSO, % at 10 µM; 0.51% of 330,000 active;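 active means GFP response versus DMSO above a set limit, roughly screen mean plus 3 SD, cut at about 180% in these data; inconclusive means fewer than 70 cells counted for a yeast strain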;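 further: median GFP fluorescence of the barcode-gated MEP2-GFP cells per well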
RPL19A TOR yeast: alters RPL19A-GFP fluorescence in TOR pathway yeast screen; S. cerevisiae RPL19A-GFP strain, flow cytometry, 3 h; hits give low values; percent response vs DMSO, % at 10 µM; 0.3% of 330,000 active;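 active means percent response vs DMSO below 50%; inconclusive means fewer than 70 events counted for the yeast strain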;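 further: median channel GFP fluorescence of the barcoded RPL19A-GFP strain; lower means less RPL19A-GFP as with rapamycin TOR inhibition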
LAP4 TOR yeast: yeast TOR pathway LAP4-GFP modulation | S. cerevisiae LAP4-GFP multiplex, flow cytometry GFP, 3 h; median GFP as percent of DMSO wells | GFP response vs DMSO, % at 10 µM | 0.34% of 320,000 active;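 active means GFP response vs DMSO above a set limit, about the screen mean plus 3 SD, cut at about 150% in these data; inconclusive means under 70 cell events counted for the yeast strain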
Myeloid diff 2: promotes myeloid progenitor differentiation; calls only at 10 µM; ER-HoxA9 myeloid progenitors, lysozyme-GFP differentiation, flow cytometry; 1% of 360,000 active;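 active means normalized GFP-positive differentiation at or above the plate's own cutoff, the solvent-only control mean plus 3 SD; inconclusive means no clear call, values can overlap the other calls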;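 further: cells exposed to compound for four days before flow analysis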
LAP4-GFP pick2: reconfirmed LAP4-GFP TOR pathway modulator in yeast. shares compounds with LAP4 TOR yeast. S. cerevisiae LAP4-GFP strain, flow cytometry GFP, 3 h. GFP response vs DMSO, % at 10 µM. 20% of 590 active;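 active means GFP signal as percent of the solvent control above about 150%, meaning raised reporter expression, limit read from the data; inconclusive means fewer than 70 cells counted in the well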
MEP2 cherry2: reconfirmed MEP2-GFP TOR pathway modulator in yeast; shares compounds with LAP4 TOR yeast; S. cerevisiae MEP2-GFP strain, flow cytometry GFP, 3 h; GFP response vs DMSO, % at 10 µM; 10% of 590 active; AID 2622;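 active means GFP signal above 150% of the solvent control wells, that is a rise of more than half; inconclusive means fewer than 70 yeast cells counted in the well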;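 further: median channel GFP fluorescence of all gated yeast cells per well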
RPL19A-GFP pick2: reconfirmed modulator of RPL19A-GFP TOR reporter in yeast; shares compounds with LAP4 TOR yeast; S. cerevisiae RPL19A-GFP strain, flow cytometry GFP, 3 h; hits give low values; 100% means same as DMSO wells; GFP response vs DMSO, % at 10 µM; 3% of 590 active;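 active means under 65% GFP response relative to DMSO; inconclusive means yeast strain with under 70 measured events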;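 further: median GFP channel fluorescence per well over the all cells gate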
CIT2-GFP pick2: reconfirmed modulator of CIT2-GFP TOR reporter in yeast; AID 2624; GFP response vs DMSO, % at 10 µM; S. cerevisiae CIT2-GFP strain, flow cytometry GFP, 3 h; DMSO control wells read 100%; shares compounds with LAP4 TOR yeast; 8% of 590 active;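 active means GFP response vs DMSO above about 150%, limit read from the data; inconclusive means fewer than 70 events counted for a yeast strain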;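 further: median green fluorescence per well over all gated yeast cells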
AGP1 GFP CP2: yeast AGP1-GFP TOR reporter modulation, second cherry pick. AID 2643. shares compounds with LAP4 TOR yeast. percent response vs DMSO, % at 10 µM. 590 tested, under 10 active. S. cerevisiae AGP1-GFP strain, flow cytometry GFP, 3 h;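 active means over 150 percent of DMSO response; inconclusive means yeast strain measured with under 70 events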;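 further: median GFP channel fluorescence over all cells without mother daughter split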
s288c autofluor: yeast s288c autofluorescence artifact, counter-screen; shares compounds with LAP4 TOR yeast; fluorescence change (kMESF span) at 33 µM; AID 2757; S. cerevisiae s288c, 520 nm autofluorescence, flow cytometry, 3 h; hits give high values; zero means same as solvent-only cells; 610 tested, under 10 active;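 active means fluorescence span over the dose series, or activity score, above about 33, limit read from the data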
Yeast autofl DR: TOR screen hit shows autofluorescence in yeast s288c; shares compounds with LAP4 TOR yeast; S. cerevisiae s288c parental, compound autofluorescence, flow cytometry, 3 h; fluorescence change (span) at 33 µM; 110 tested, under 10 active; AID 488829;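 active means fluorescence change span, or the activity score built from it, above 25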
TORC1 bypass: stops wildtype yeast growth while TORC1 bypass cells still grow. shares compounds with LAP4 TOR yeast. S. cerevisiae BY4741 spot growth rating, 48-72 h; hits give low values. growth rating (0-3) at 30 µM. 120 tested, under 10 active. AID 504456;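 active means growth rating at most 1 for wild type yeast while the TORC1 bypass strain still grows fully, rated 3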
Hits are given with their value; – = inactive; ? = inconclusive; · = not tested or not shown; + = active, no number; [ ] = dose if it differs, or a comment. Compounds with a hit are over-represented: about 1.8% of the library has one in this group of screens.

SMILES | AGP1-GFP MLPCN | CIT2 TOR yeast | MEP2-GFP yeast | RPL19A TOR yeast | LAP4 TOR yeast | Myeloid diff 2 | s288c autofluor | others
CN1/C(=C\C=O)C(C)(C)c2ccccc21 | – | – | – | – | – | – | ·
CNc1nc(N)c([N+](=O)[O-])c(Nc2ccc(F)cc2)n1 | · | · | · | · | · | · | · | Yeast autofl DR=–;TORC1 bypass=–
Cc1ccc(-n2ncc3c(SCc4ccccn4)ncnc32)c(C)c1 | – | – | – | – | – | – | ·
O=C(COc1ccc2ccc(=O)oc2c1)Nc1ccc(N2CCOCC2)cc1 | – | – | – | – | – | – | ·
O=c1[nH]c(-c2ccccn2)nc(C(F)(F)F)c1Br | – | – | – | – | 242.2 | – | –
Cc1ccc(O)c(N=Nc2nccs2)c1 | – | – | – | – | 170.9 | ? | – | LAP4-GFP pick2=227.4;MEP2 cherry2=–;RPL19A-GFP pick2=–;CIT2-GFP pick2=–;AGP1 GFP CP2=–
O=C1c2sc3nc4ccccc4n3c2C(=O)N1c1ccccc1Cl | – | – | – | – | 191.9 | – | – | LAP4-GFP pick2=–;MEP2 cherry2=158.1;RPL19A-GFP pick2=–;CIT2-GFP pick2=–;AGP1 GFP CP2=–
COc1ccc(CNC(=O)c2ccc(N3CCC4(CC3)CC(c3ccc(Cl)cc3)=NO4)c([N+](=O)[O-])c2)cc1 | – | – | – | – | – | – | ·
CNc1nc(N)c([N+](=O)[O-])c(NCc2ccccc2)n1 | – | – | – | – | – | ? | · | Yeast autofl DR=–;TORC1 bypass=–
CCOc1cc(/C=C2\C(=O)ON=C2c2ccccc2)cc(Br)c1O | – | – | – | – | – | · | ·
O=C1C(c2ccccc2)C(c2ccccc2)NC(c2ccccc2)C1c1ccccc1 (stereo unspecified) | – | – | – | – | – | – | ·
CSc1ccc(Cn2c(C)c(C(=O)NCc3ccc(C(C)C)cc3)sc2=O)cc1 | · | · | · | · | · | – | ·
O=C(OCc1ccc(F)cc1)c1cccnc1Cl | – | – | – | – | – | – | ·
CNc1nc(N)c([N+](=O)[O-])c(NC2CCCCC2)n1 | – | – | – | – | – | – | · | Yeast autofl DR=–;TORC1 bypass=–
Cc1ccc2[nH]c(-c3ccccc3)cc(=O)c2c1 | – | – | – | – | – | ? | ·
C/C(=N\NC(=O)c1ccc(Br)o1)c1cc2c(cc1NC(=O)CCC(=O)O)OCO2 | – | – | – | – | – | – | ·
Cc1cc(C)n(C(=O)/C(C#N)=N/Nc2cc(Cl)cc(Cl)c2)n1 | – | – | – | – | – | – | ·
O=C(Nc1ccccn1)c1cccs1 | – | – | – | – | – | – | ·
Cc1ccc(-c2sc(-c3cccnc3)nc2CC(=O)O)cc1 | – | – | – | – | – | – | ·
O=C(Nc1nccc(-c2cccs2)n1)c1cccs1 | – | – | – | – | – | – | ·
O=C(COc1ccc(F)cc1Cl)Nc1nc(-c2ccccn2)cs1 | – | – | – | – | 171.0 | – | – | Yeast autofl DR=–;TORC1 bypass=–
CNc1nc(N)c([N+](=O)[O-])c(Nc2ccc(OC)cc2)n1 | · | · | · | · | · | · | · | Yeast autofl DR=–;TORC1 bypass=–
O=C(Nc1ccc(NC(=O)c2sc3ccccc3c2Cl)cc1)c1ccco1 | – | – | – | – | – | – | ·
Cc1ccc2nc(/C(C#N)=C/c3ccc(O)c(O)c3)[nH]c2c1 | – | 150 | 189 | – | – | + | –
CN(CC(=O)Nc1ccc(Cl)cc1)Cc1cc(=O)n2ccsc2n1 | – | – | – | – | – | – | ·
SMILES | AGP1-GFP MLPCN | CIT2 TOR yeast | MEP2-GFP yeast | RPL19A TOR yeast | LAP4 TOR yeast | Myeloid diff 2 | s288c autofluor | others
CS(=O)(=O)N1CCC(C(=O)Nc2cc(Cl)ccc2Cl)CC1 | – | – | – | – | – | – | ·
Cc1cc(C)cc(OCC(=O)OCC(=O)NC2CC2)c1 | – | – | – | – | 183 | – | · | LAP4-GFP pick2=–;MEP2 cherry2=–;RPL19A-GFP pick2=–;CIT2-GFP pick2=–;AGP1 GFP CP2=–
Cc1ccccc1C(=O)NNC(=S)NC(=O)c1ccc(Cl)cc1Cl | – | – | – | – | 182 | · | –
CC(NS(=O)(=O)c1ccccc1Cl)C1CC2CCC1C2 (stereo unspecified) | – | – | – | – | – | – | ·
COc1ccccc1[C@]1(C)ON(c2ccccc2C(F)(F)F)C1=O | – | – | – | – | 156 | – | – | LAP4-GFP pick2=150;MEP2 cherry2=–;RPL19A-GFP pick2=–;CIT2-GFP pick2=–;AGP1 GFP CP2=–
CCSc1nnc(NC(=O)c2ccccn2)s1 | – | – | – | – | 175.5 | – | – | Yeast autofl DR=–;TORC1 bypass=–
CC(NC(=O)Cn1cc(C(F)(F)F)ccc1=O)c1ccc(F)cc1 (stereo unspecified) | – | – | – | – | – | – | ·
CN(CC(=O)NCCc1ccccc1)S(=O)(=O)c1cccs1 | – | – | – | – | – | – | ·
Cc1cc(C)cc(N(C(=O)CNC(=O)c2cccs2)C(C(=O)NC2CCCC2)c2cccnc2)c1 (stereo unspecified) | – | – | – | – | – | – | ·
O=C1C(Cl)=C(N2CCN(Cc3ccccc3)CC2)C(=O)N1c1ccccc1 | – | – | – | – | – | – | –
CC1(C)OC(=O)C(=CNc2ccc(F)cc2)C(=O)O1 | – | – | – | – | – | – | ·
Cc1ccc(/C=C2/C(=O)ON=C2c2ccccc2)o1 | – | – | – | – | 257 | – | – | Yeast autofl DR=–;TORC1 bypass=–
O=C(Oc1c(Cl)cc(Cl)c2cccnc12)c1ccco1 | – | – | – | – | 230.4 | · | – | Yeast autofl DR=–;TORC1 bypass=–
COc1cccc(/C=C/C(=O)c2c(O)cc(C)oc2=O)c1O | – | – | – | – | 243.1 | – | –
COc1ccccc1C1CCN(Cc2ccc3ccccc3c2)CC1 | – | – | – | – | – | – | ·

Source: PubChem BioAssay
